Bioassay records deposited in PubChem BioAssay by Johns Hopkins Ion Channel Center.
KCNQ2 pot: potentiators of rat KCNQ2 potassium channel. O88943. CHO-K1 KCNQ2, FluxOR thallium flux fluorescence; hits give high values. B-score at 10 µM. 310,000 compounds, 0.54% hits. AID 2239;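 active = fluorescence ratio B-score at least 3 SD of library B-scores, with initial fluorescence B-score within 3 of them, cut at about 5.3 in these data; same plate scores as AID 2156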;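 note: B-score of peak minus minimum over baseline fluorescence ratio after K+ and Tl+ stimulus; positive B-score means potentiation of KCNQ2 with more thallium influx and brighter signal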
Target sequence (O88943 whole entry, looked up): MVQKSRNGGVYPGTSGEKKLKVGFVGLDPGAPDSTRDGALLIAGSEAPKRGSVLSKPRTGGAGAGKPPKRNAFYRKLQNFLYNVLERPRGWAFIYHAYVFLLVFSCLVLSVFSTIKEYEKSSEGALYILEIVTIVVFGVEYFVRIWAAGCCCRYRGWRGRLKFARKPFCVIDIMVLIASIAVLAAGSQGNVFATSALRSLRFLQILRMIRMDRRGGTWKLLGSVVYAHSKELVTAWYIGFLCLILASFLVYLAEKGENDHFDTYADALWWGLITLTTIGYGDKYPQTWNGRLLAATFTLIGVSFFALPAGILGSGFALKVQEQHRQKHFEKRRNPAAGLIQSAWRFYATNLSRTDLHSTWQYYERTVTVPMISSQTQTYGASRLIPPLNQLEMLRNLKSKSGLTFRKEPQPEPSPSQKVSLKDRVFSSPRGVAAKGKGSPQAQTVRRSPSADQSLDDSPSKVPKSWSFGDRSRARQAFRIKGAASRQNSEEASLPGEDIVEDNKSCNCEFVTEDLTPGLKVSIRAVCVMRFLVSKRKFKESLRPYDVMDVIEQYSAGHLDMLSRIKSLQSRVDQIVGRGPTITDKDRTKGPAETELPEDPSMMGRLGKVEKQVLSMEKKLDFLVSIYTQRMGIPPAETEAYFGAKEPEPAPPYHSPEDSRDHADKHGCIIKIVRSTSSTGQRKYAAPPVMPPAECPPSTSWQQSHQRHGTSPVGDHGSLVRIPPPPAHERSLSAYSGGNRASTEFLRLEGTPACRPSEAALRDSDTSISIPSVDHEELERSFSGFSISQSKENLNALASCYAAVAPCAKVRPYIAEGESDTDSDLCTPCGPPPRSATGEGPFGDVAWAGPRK
KCNQ2 inh: inhibitors of rat KCNQ2 potassium channel | O88943 | CHO-K1 KCNQ2, FluxOR thallium flux, 20 min; hits give low values | B-score at 10 µM | 310,000 compounds, 1.1% hits;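 active = fluorescence ratio B-score at most minus 3 library SDs, with starting brightness B-score within 2 library SDs, cut at about -5.5 in these data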
* hit, by the source's call. Most compounds without a hit are left out; they make up all but 1.6% or so of the library.

Cc1cc(Cl)ccc1OCC(=O)NC(=S)Nc1ccccc1N1CCOCC1 was read as KCNQ2 inh inactive.
Cc1nc(C(F)(F)F)c(C(=O)O)cc1-c1nc(-c2ccccc2)cs1 was read as KCNQ2 inh inactive.
Screening O=C(Nc1cccc(N=Cc2cc(Cl)cc(Br)c2O)c1)c1ccco1 returned KCNQ2 pot 10* and KCNQ2 inh inactive.
For Cc1ccc(C(=O)NC(=S)N(C)Cc2ccccc2)cc1 the results were KCNQ2 pot 3.1 and KCNQ2 inh inactive.
Cc1ccc(C)c(S(=O)(=O)Nc2ccc(O)cc2)c1 was read as KCNQ2 pot 3.1 and KCNQ2 inh inactive.
COc1cc(CNC(=O)c2cccc(COc3ccc(Cl)cc3)c2)cc(OC)c1 was read as KCNQ2 pot -5.9 and KCNQ2 inh -5.9*.
For COC(=O)c1ccccc1Oc1ccc(NC(=O)CCCl)cc1 the results were KCNQ2 pot 0.06 and KCNQ2 inh inactive.
Screening Cc1ccc(C)c(S(=O)(=O)Nc2cc3c4c(c2)CCC(=O)N4CCC3)c1 returned KCNQ2 inh inactive.
`CCCCC(=Nc1ccccc1OC)C1=C(O)CC(c2ccccc2)CC1=O` (stereo not given) gave KCNQ2 pot -6.5 and KCNQ2 inh -6.5*.
Screening COc1cccc2c1OCC/C2=N\NC(=O)COc1ccc(C)cc1 returned KCNQ2 pot 0.24 and KCNQ2 inh inactive.
Screening CCOc1ccc(/C=C/C(=O)OC(C)C(=O)NC2CCCCC2C)cc1OC (stereo not given) returned KCNQ2 pot 0.21 and KCNQ2 inh inactive.
`CCN(CC)C(=O)c1cc2c(=O)oc3ccccc3c2s1` gave KCNQ2 pot -6.9 and KCNQ2 inh -6.9*.
For O=C(C1COc2ccccc2O1)N1CCN(c2ccccc2Cl)CC1 (stereo not given) the results were KCNQ2 pot -7.4 and KCNQ2 inh -7.4*.
For Cc1cccc(C)c1NC(=O)CNC(=O)CNC(=O)c1ccc2c(c1)OCO2 the results were KCNQ2 pot 0.53 and KCNQ2 inh inactive.
N#Cc1c(N2CCN(C(=O)c3ccco3)CC2)nc(-c2ccccc2)c2c1CCCC2 was read as KCNQ2 pot -5.6 and KCNQ2 inh -5.6*.
`CCCCCCOc1ccc(/C(C)=N/NC2=NCCN2)cc1[N+](=O)[O-]` gave KCNQ2 pot 0.72 and KCNQ2 inh inactive.
`CCCOc1ccc(-c2nc(N3CCN(CC)CC3)c3ccccc3n2)cc1` gave KCNQ2 inh inactive.
Screening CCOc1ccccc1NC(=O)C(OC(=O)c1cc(C)oc1C)c1ccccc1 (stereo not given) returned KCNQ2 pot -5.8 and KCNQ2 inh -5.8*.
CN(C)c1cc(-c2cccc(C(F)(F)F)c2)oc(=O)c1Cl was read as KCNQ2 pot 2.3 and KCNQ2 inh inactive.
O=C(NC1CCN(C(=O)Nc2cccc(Cl)c2)CC1)c1ccco1 was read as KCNQ2 inh inactive.
Screening S=C(NCc1cccc(Cl)c1)NC1CCCCC1 returned KCNQ2 pot 8* and KCNQ2 inh inactive.
`Cc1ccc(C)c(NC(=O)C2CCCC2)c1` gave KCNQ2 pot 0.81 and KCNQ2 inh inactive.
For CN(C(=O)CC(NC(=O)c1ccccc1Cl)c1ccccc1)c1ccccc1 (stereo not given) the results were KCNQ2 pot -5.7 and KCNQ2 inh -5.7*.
Screening CCOC(=O)c1c(CN(C)C)n(-c2ccccc2)c2cc(Br)c(OC)cc12 returned KCNQ2 pot -6.2 and KCNQ2 inh -6.2*.
Screening O=C(NC(=S)Nc1cc(S(=O)(=O)N2CCOCC2)ccc1N1CCOCC1)c1ccco1 returned KCNQ2 inh inactive.
`C=CCn1c(=S)[nH]c2cc(C(=O)Nc3ccc(OC)c(OC)c3)ccc2c1=O` gave KCNQ2 inh inactive.
Cc1cc(CN(C)Cc2c(C(=O)N3CCCCCCC3)nc3ccc(Cl)cn23)n[nH]1 was read as KCNQ2 inh inactive.
For COc1ccc(NC(=O)Cc2nnc(SCC(=O)NC3CCCC3)n2C)cc1 the results were KCNQ2 pot 1.3 and KCNQ2 inh inactive.
OCCCn1c(C2CCCN2c2nc(-c3ccc(F)cc3)cs2)nc2cc(Cl)c(Cl)cc21 (stereo not given) was read as KCNQ2 pot 0.26 and KCNQ2 inh inactive.
For CNC(=O)C1(C(F)(F)F)C/C(=C\CCO)CCCO1 (stereo not given) the results were KCNQ2 pot 0.35 and KCNQ2 inh inactive.
Screening COC(=O)c1ccc(COc2ccccc2OC)o1 returned KCNQ2 pot 0.51 and KCNQ2 inh inactive.
`O=C(CSc1ccc(-c2ccc(Cl)cc2)nn1)NC1CCCC1` gave KCNQ2 inh inactive.
Cc1ccc(C)c(-c2cc(C(=O)Nc3cccc(C(=O)O)c3)c3ccccc3n2)c1 was read as KCNQ2 inh inactive.
